Measured values published in PubChem BioAssay AID624170 (National Center for Advancing Translational Sciences (NCATS), 2012).
“And” between values parts separate entries of the source, which are not always exact repeats. Equal values may be shown once. Out of some 410,000 compounds screened, about 850 (0.21%) were called active. Not shown: some 2% with an inconclusive outcome. Calls come from the whole dose curve; as a rule, active = well fitted inhibition curve with a large enough effect; inconclusive = small, poorly fitted or top-dose-only effect, or another doubt; inactive = no such curve, though single readings can be large or run the other way. For the sample, actives were picked, then their nearest neighbours and some compounds at random. More than one record can exist for a structure, and the calls need not agree.

Molecular target: Glutaminase kidney isoform, mitochondrial (Homo sapiens) (UniProt O94925)
Experiment: qHTS for Inhibitors of Glutaminase (GLS)
Conditions: GLS enzymatic activity, qHTS titration; series mostly up to 45.5 µM; activity change, negative = inhibition: at the top concentration
Excerpt: Glutaminase (GLS) catalyzes the hydrolysis of glutamine into glutamate and ammonia. It plays a critical role in glutaminolysis, which is an important energy source for proliferating cells. It was shown that c-Myc, an oncogenic transcription factor known to regulate microRNAs and to stimulate cell proliferation, increases glutamine metabolism by stimulating the expression of GLS via direct suppression of miR23a and miR23b.
GLS is also thought to play a pathogenic role on HAD using a human HIV-1 infected macrophage system. […] GLS inhibition limits glutamate release and provides neuroprotection against HIV-1 infected macrophages.
The overall goal of this project is to identify small molecule inhibitors of GLS through quantitative high throughput screening (qHTS) of the MLSMR. A validated potent and selective inhibitor can be used as a tool molecule to further study the pharmacology of its target as well as explore its potential therapeutic application in cancer and inflammatory neurological disorders, such as HIV1-associated dementia (HAD) and multiple sclerosis.
NIH Chemical Genomics Center [NCGC]
NIH Molecular Libraries Probe Centers Network [MLPCN]
Assay Submitter (PI): Barbara S. Slusher, Johns Hopkins University
Three 3 uL of hKGA is dispensed into black well 1536-well plates in 45 mM KH2PO4 (pH 8.2), 0.02% Tween-20. Then 23 nL of compounds are added through pin tool transfer. To this, 1 uL of 1mM L-Glutamine and 1 uL of a solution of L-Glutamateoxidase, HRP, Amplex red are added. Plate is centrifuged for 25 sec before an initial fluorescence read is obtained on the ViewLux, after 30 min of RT incubation, the final read is taken on the ViewLux.
% is set by controls: 0 for no effect and ±100 for the full control effect; potency is the fitted concentration of half-maximal effect.

Sequence of Glutaminase kidney isoform, mitochondrial (Homo sapiens) (O94925 whole entry, looked up, canonical isoform): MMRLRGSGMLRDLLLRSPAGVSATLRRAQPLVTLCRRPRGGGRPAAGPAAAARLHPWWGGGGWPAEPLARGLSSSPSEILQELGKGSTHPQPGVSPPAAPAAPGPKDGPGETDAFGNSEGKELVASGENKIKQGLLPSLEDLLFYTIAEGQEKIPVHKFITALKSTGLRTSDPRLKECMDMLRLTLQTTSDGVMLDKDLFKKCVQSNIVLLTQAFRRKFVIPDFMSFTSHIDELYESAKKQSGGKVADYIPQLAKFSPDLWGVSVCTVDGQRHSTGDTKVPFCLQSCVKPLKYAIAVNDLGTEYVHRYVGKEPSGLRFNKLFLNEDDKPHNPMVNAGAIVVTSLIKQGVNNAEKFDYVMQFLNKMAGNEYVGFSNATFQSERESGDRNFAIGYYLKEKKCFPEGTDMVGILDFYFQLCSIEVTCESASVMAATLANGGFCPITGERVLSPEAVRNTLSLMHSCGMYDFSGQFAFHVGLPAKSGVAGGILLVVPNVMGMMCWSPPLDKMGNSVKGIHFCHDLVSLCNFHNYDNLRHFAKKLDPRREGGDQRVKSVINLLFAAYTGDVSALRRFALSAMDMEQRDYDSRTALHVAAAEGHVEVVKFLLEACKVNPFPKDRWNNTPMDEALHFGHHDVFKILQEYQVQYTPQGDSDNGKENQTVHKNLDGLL

Activity change, negative = inhibition, inactive:
CCOc1ccc(-n2c(SCC(=O)NCc3ccccc3)nc3n[nH]c(C)c3c2=N)cc1 -24.6%
COc1ccc(-n2c(SCC(=O)Nc3ccc(Cl)c(C)c3)nc3n[nH]c(C)c3c2=N)cc1 -1.2%
CCOC(=O)c1ccccc1NC(=O)CCc1c(C)nc2c(c1C)c(=O)n(C)c(=O)n2C -6.2%
CC1(C)[C@H](O[C@H]2O[C@H](C(=O)O)[C@@H](O)[C@H](O)[C@H]2O[C@@H]2O[C@H](C(=O)O)[C@@H](O)[C@H](O)[C@H]2O)CC[C@@]2(C)[C@H]1CC[C@]1(C)[C@H]2C(=O)C=C2[C@H]3C[C@@](C)(C(=O)O)CC[C@]3(C)CC[C@]21C 14.9%
CC(=O)O[C@]1(C(C)=O)CC[C@@H]2[C@@H]3C=C(C)C4=CC(=O)CC[C@@]4(C)[C@H]3CC[C@]21C 0.635% [at 20 µM]
O=C(O)c1ccc2c(c1)N(Cc1ccc(F)cc1)C(=O)c1ccccc1S2=O (centres undefined) -6.31%
COc1cc(OC)cc(C(=O)Nc2cc3nn(-c4ccccc4)nc3cc2Cl)c1 -7.39%
Cc1nnc(C(=O)NC(C)(C)c2nc(C(=O)NCc3ccc(F)cc3)c(O)c(=O)n2C)o1 5.68%
Cc1cccc(NC(=O)CSc2nc(-c3ccco3)cc(C(F)(F)F)n2)c1C 8.96%
CCC[C@H]1C(=O)N2C(N(C)C)=Nc3ccc(C)cc3N2C1=O -12.6% [at 20 µM]
COc1ccc(S(=O)(=O)NCc2cccn2Cc2cccc(C)c2)cc1Cl -10.6%
O=C(O)CCC(=O)O -1.49%
COc1ccc(OC)c(-c2noc(N3CCN(c4cc(Cl)ccc4C)CC3)n2)c1 -13%
CCOc1ccc(NC(=O)c2c(NC(=O)Cc3ccccc3)sc3c2CCC(C)C3)cc1 (centres undefined) -27.7%
Cc1nc2nc(SCC(=O)NC3CCC(C)CC3)nn2c(C)c1Cc1ccccc1Cl (centres undefined) -5.16%
NC(=O)[C@H]1CC2(CC(c3cccc(NC(=O)[C@H]4CCC(=O)N4)c3)=NO2)CN1C(=O)c1ccccc1C(=O)c1ccccc1 (some centres undefined) 7.06%
CCN(C(=O)COC(=O)/C=C/c1nc2ccccc2s1)C1CCS(=O)(=O)C1 (centres undefined) -13.8%
COc1ccc(-c2ccc(=O)n(CC(=O)Nc3ccc(Br)cc3F)n2)cc1 -2.19%
Cc1ccccc1NC(=O)c1cc2c([nH]c1=O)CC(C)(C)CC2=O -24%
Cc1cc(C)c2nc(SCC(=O)N(C)C3CCS(=O)(=O)C3)cc(C)c2c1 (centres undefined) -2.3%
COc1ccc(OC)c(NC(=O)CSc2nc3cccnc3n2C)c1 -1.35%
COc1cc(/C=C/C(=O)O)cc(S(=O)(=O)Nc2ccccc2SC)c1OC 22.4%
CC1(C)O[C@@H]2C[C@@H]3[C@H]4C[C@@H](F)C5=CC(=O)C=C[C@]5(C)[C@@]4(F)[C@@H](O)C[C@]3(C)[C@]2(C(=O)CO)O1 -9.75%
C[C@@H]1C[C@H]2[C@@H]3C[C@H](F)C4=CC(=O)C=C[C@@]4(C)[C@]3(F)[C@H](O)C[C@]2(C)[C@@]1(O)C(=O)CO 0.486% [at 20 µM]
Cc1ccc(CSc2nc3ccsc3c(=O)n2CCC(C)C)cc1 6.64%
COc1ccc(OC)c(NC(=O)Cn2c(=O)n(Cc3ccccc3)c(=O)c3ccccc32)c1 -4.18%
CCCOc1ccc(/C(O)=C2/C(=O)C(=O)N(CCN(C)C)C2c2ccc(OC)c(OC)c2)cc1 (centres undefined) 9.91%
NC(=O)C(=O)N/N=C/c1ccc([N+](=O)[O-])o1 -7.32%
O=C(O)CC(Cc1ccccc1)C(=O)Nc1ccc([N+](=O)[O-])cc1 (centres undefined) 1.28%
CCCCC(=O)OCC(=O)[C@H]1[C@H](C)C[C@@H]2[C@@H]3C[C@@H](F)C4=CC(=O)C=C[C@]4(C)[C@@]3(F)[C@@H](O)C[C@@]21C -8.67%
Cc1ccc(-c2ncc(Cl)cc2-c2ccc(S(C)(=O)=O)cc2)cn1 5.57%
Cc1cc(C)c2c(c1)c(C)cc1nnc(SCC(=O)NCc3ccco3)n12 -0.984%
CO/N=C(\C(=O)N[C@@H]1C(=O)N2C(C(=O)O)=C(Cn3nnc(C)n3)CS[C@H]12)c1csc(N)n1 1.07%
CNC(=O)CN1C(=O)c2cccnc2Sc2ccccc21 6.23%
Cc1ccc(-n2c(SCC(=O)NCCC3=CCCCC3)nc3n[nH]c(C)c3c2=N)cc1Cl -5.74%
CCOC(=O)c1cc2c(=O)n3ccccc3nc2n(CC2CCCO2)c1=NC(=O)c1ccc(C(C)(C)C)cc1 (centres undefined) 1.12%
CC(C)c1ccc(NS(=O)(=O)c2ccc3[nH]cc(C(=O)NC4CCCC4)c(=O)c3c2)cc1 -9.07%
CCc1cc2c(cc3c(=O)n(CC(=O)N4CCN(c5cc(Cl)ccc5C)CC4)ncn32)s1 2.45%
COC(=O)Cc1ccc(OCC(=O)NC2CCCC2)cc1 5.37%
COc1ccc(CCC(=O)NCCc2csc(-c3ccc(Cl)cc3)n2)cc1 2.21%
COc1ccc(NC(=O)c2sc3nc[nH]c(=O)c3c2C)cc1 -11%
CCOC(=O)Nc1ccc2c(c1)N(C(=O)CCCl)c1ccccc1[S@]2=O -1.48%
CC(C)(C)c1ccc(S(=O)(=O)N2CCN(C(=O)c3cc(-c4ccc(Br)cc4)n[nH]3)CC2)cc1 1.4%
Cc1ccccc1C(=O)N(Cc1ccc(N(C)C)cc1)CC1CCCO1 (centres undefined) 16.2%
CC1(C)OC2CC(=O)OC[C@@]23C1CC(=O)[C@]1(C)C3CC[C@@]2(C)C(c3ccoc3)OC(=O)C3O[C@@]321 (some centres undefined) -16.2%
C=C1C(=CC=C2CCC[C@@]3(C)[C@@H]2CC[C@H]3[C@H](C)CCCC(C)C)C[C@@H](O)C[C@@H]1O -7.16%
CCOc1ccc(N/C(N)=N/c2nc(C)c(C)c(=O)[nH]2)cc1 4.49%
COc1cc(Cl)c(C)cc1NC(=O)CCc1nc2cccnc2n1Cc1cccs1 0.67%
COc1ccc(C2(C#N)CCC(C(=O)O)CC2)cc1OC1CCCC1 (centres undefined) 86.3%
CCC(=O)Nc1cccc(C2=NOC3(C2)C[C@@H](C(N)=O)N(C(=O)c2cc([N+](=O)[O-])cc([N+](=O)[O-])c2C)C3)c1 (some centres undefined) -2.13%
Cc1cn([C@H]2CC(F)[C@@H](CO)O2)c(=O)[nH]c1=O (some centres undefined) 1.43%
Cn1cnc2c1c(=O)n(Cc1ccccc1C#N)c(=O)n2C -19%
O=C(Nc1cccc(C(F)(F)F)c1)c1cc(Br)cc(Br)c1O 5.07%
COc1ccc(CNC(=O)C(Cc2ccccc2)n2cccc2)cc1 (centres undefined) -3.68%
COc1ccc2c(c1)c(=O)c(S(=O)(=O)c1ccc(F)cc1)cn2CC(=O)Nc1ccc(C)cc1C 4.91%
CCOc1cc(/C=N/n2cnnc2)c(Br)cc1O 27.6%
Cc1cccc(C(=O)Nc2ccc(-c3nc4ccccc4s3)c(C)c2)c1 7.67%
O=C(Nc1ccccc1Cl)N1CCC(CN2CCCC2)CC1 3.88%
O=C(Nc1ccc(Oc2ccccc2)cc1)C1CCN(S(=O)(=O)c2ccc(Cl)cc2)CC1 -5.18%
COc1ccc(Br)cc1CNC(=O)c1cc(=O)[nH]c2ccc(S(=O)(=O)N3CCCC3)cc12 -6.81%
COc1nc(NC2CCCCC2)nc(N2CCCCCC2)n1 -4.19%
CC[C@]1([C@H]2O[C@@H]([C@@H]3O[C@](O)(CO)[C@@H](C)C[C@H]3C)C[C@H]2C)CC[C@@H]([C@]2(C)CC[C@@]3(C[C@@H](O)[C@@H](C)[C@@H]([C@H](C)[C@H](OC)[C@H](C)C(=O)O)O3)O2)O1 0.877%
O=P(O)(O)OC[C@H](O)CO -1.43%
CC(=O)OCC(=O)[C@@]1(O)CC[C@@H]2[C@H]3CCC4=CC(=O)C=C[C@]4(C)[C@]3(F)[C@@H](O)C[C@@]21C 1.13% [at 20 µM]
O=C1CSC(=S)N1/N=C/c1ccc(O)c([N+](=O)[O-])c1 -1.11%
CCN(CC)S(=O)(=O)c1ccc2c3c(cccc13)C(=O)S2 -7.06%
NNc1nnc(Cc2ccncc2)c2ccccc12 -2.67%
CCOC(=O)c1ccc(NC(=O)CSc2nc3c([nH]c4ccccc43)c(=O)n2C)cc1 -2.03%
CCC(C)Nc1oc(-c2ccc(COc3ccc(Cl)cc3)o2)nc1C#N (centres undefined) 11.6%

Potency, active:
COc1cc([C@H](Cc2ccccc2)NC(C)=O)oc(=O)c1 17.8 µM
CCOc1cccc2c1N[C@@H](c1ccc(C(=O)O)cc1)[C@H]1CC=C[C@@H]21 3.98 µM
CCOc1ccc(-n2c(O)c(/C=N/Nc3nnc(C)c(=O)[nH]3)c3ccccc3c2=O)cc1 10 µM
Cc1ccc(NC(=O)Cn2sc3ccccc3c2=O)cc1 7.08 µM
Cc1c(CCC(=O)O)c(=O)oc2cc3occ(-c4ccccc4)c3cc12 11.2 µM
C=C(C)C(=O)Nc1cccc(C2=NOC3(C2)C[C@H](C(N)=O)N(C(=O)C(c2ccccc2)c2ccccc2)C3)c1 (some centres undefined) 14.1 µM
CN(C(=O)COC(=O)c1cc(-c2ccco2)nc2ccccc12)C1CCS(=O)(=O)C1 (centres undefined) 10 µM
O=c1oc2ccccc2cc1-c1csc(Nc2ccc(O)cc2)n1 2.82 µM
Cn1cnc2c1c(=O)n(Cc1c(Cl)cccc1Cl)c(=O)n2C 20 µM
CC(C)(C)C1C/C(=C/c2ccco2)C(=O)/C(=C/c2ccco2)C1 (centres undefined) 22.4 µM
COc1ccccc1Cn1c(=S)[nH]c2cc(C(=O)N3CCN(C)CC3)ccc2c1=O 12.6 µM
O=S(=O)(N1CCCCC1)N1CCNCC1 15.8 µM
C=C1c2c(Cl)ccc(O)c2C(O)=C2C(=O)[C@]3(O)C(O)=C(C(N)=O)C(=O)[C@@H](N(C)C)[C@@H]3[C@@H](O)C12 (some centres undefined) 10 µM
C=CC1=C(C(=O)O)N2C(=O)[C@@H](NC(=O)/C(=N/OCC(=O)O)c3csc(N)n3)[C@H]2SC1 12.6 µM

Potency, inactive and 8.91 µM (active):
CC1(C)SC2C(NC(=O)COc3ccccc3)C(=O)N2C1C(=O)O (centres undefined)
